Potency data for 15 compounds are collected here from PubChem BioAssay (NCATS).

Results filed as inconclusive are left out. Activity calls are given as the source filed them. Calls follow the shape of the dose curve; as a rule, active = well fitted curve in the direction sought with a large enough effect; inconclusive = small, poorly fitted or top-dose-only effect, or another doubt; inactive = no such curve, though single readings can be large; an effect the other way counts as inactive or inconclusive.

Experiment [1] in a line: Quantitative High-Throughput drug screen in 47 multiple myeloma cell lines against the NCATS MIPE library collection: Delta47_JCRB cell viability assay (AID 1918925; also: nearly all actives have a fitted effect of over 45% in size). In short, it runs like this: (§1)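 Approved and investigational drugs from MIPE 4.0 were added by pin tool to 500 cells per well. After 48 hours at 37C, ATP-based CellTiter-Glo luminescence indicated remaining viability.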

The nature of experiment [2]: Quantitative High-Throughput drug screen in 47 multiple myeloma cell lines against the NCATS MIPE library collection: AMO1_DSMZ cell viability assay (AID 1918927; also: nearly all actives have a fitted effect of over 30% in size). The essentials: as §1
Experiment [3] in a line: Quantitative High-Throughput drug screen in 47 multiple myeloma cell lines against the NCATS MIPE library collection: Karpas620_DSMZ cell viability assay (AID 1918959). Also: nearly all actives have a fitted effect of over 30% in size. The essentials: (§2)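 CellTiter-Glo luminescence (ATP) after 48 h compound exposure, 37C/5% CO2; 500 cells/well; MIPE 4.0 approved/investigational drugs pinned in; DMSO = 100%, media only = 0% viability.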
A short description of experiment [4]: Quantitative High-Throughput drug screen in 47 multiple myeloma cell lines against the NCATS MIPE library collection: INA6_PLB cell viability assay (AID 1918965; also: nearly all actives have a fitted effect of over 55% in size). In short, it runs like this: (§3)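 Myeloma cells (500 per well) were exposed to MIPE 4.0 compounds by pin transfer and incubated 48 hours at 37C, 5% CO2. Viability was read as ATP by CellTiter-Glo luminescence, normalised to DMSO (100%) and media-only (0%) wells.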

A short description of experiment [5]: Quantitative High-Throughput drug screen in 47 multiple myeloma cell lines against the NCATS MIPE library collection: H1112_PLB cell viability assay (AID 1918967; also: nearly all actives have a fitted effect of over 30% in size). In short, it runs like this: as §1
A short description of experiment [6]: Quantitative High-Throughput drug screen in 47 multiple myeloma cell lines against the NCATS MIPE library collection: Karpas25_ECACC cell viability assay (AID 1918968; also: nearly all actives have a fitted effect of over 35% in size). In short, it runs like this: as §1
Experiment [7] in a line: Quantitative High-Throughput drug screen in 47 multiple myeloma cell lines against the NCATS MIPE library collection: KMS27_JCRB cell viability assay (AID 1918970). Also: nearly all actives have a fitted effect of over 30% in size. The note with it: KMS27 myeloma cells, CellTiter-Glo ATP viability, 48 h; viability (% of DMSO): at 45.8 µM (top of the series). In short, it runs like this: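 Myeloma cells (500 per well) were exposed to MIPE 4.0 compounds for 48 h at 37 °C, 5% CO2; viability was read as ATP luminescence with CellTiter-Glo, normalized to DMSO-only (100%) and media-only (0%) wells.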
On the technique in general: Cellular ATP, detected with luciferase, serves as a proxy for viable cell number.

A short description of experiment [8]: Quantitative High-Throughput drug screen in 47 multiple myeloma cell lines against the NCATS MIPE library collection: KMS12BM_JCRB cell viability assay (AID 1918971). Also: nearly all actives have a fitted effect of over 35% in size. The essentials:
as §1

A short description of experiment [9]: Quantitative High-Throughput drug screen in 47 multiple myeloma cell lines against the NCATS MIPE library collection: Karpas417_ECACC cell viability assay (AID 1918961). The note with it: Karpas417 myeloma viability, CellTiter-Glo ATP luminescence, 48 h; viability (% of DMSO): at 45.8 µM (top of the series). The essentials: as §3
Experiment [10] in a line: Quantitative High-Throughput drug screen in 47 multiple myeloma cell lines against the NCATS MIPE library collection: JIM3_ECACC cell viability assay (AID 1918963; also: nearly all actives have a fitted effect of over 35% in size). In short, it runs like this: as §2
Experiment [11] can be described thus: Quantitative High-Throughput drug screen in 47 multiple myeloma cell lines against the NCATS MIPE library collection: EJM_DSMZ cell viability assay (AID 1918926; also: nearly all actives have a fitted effect of over 30% in size). In short, it runs like this:
as §1

A short description of experiment [12]: Quantitative High-Throughput drug screen in 47 multiple myeloma cell lines against the NCATS MIPE library collection: ARP1_JJKsccF8 cell viability assay (AID 1918928; also: nearly all actives have a fitted effect of over 40% in size). The essentials: (§4)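 Here, 48 h treatment with MIPE 4.0 agents at 37 °C preceded an ATP luminescence read. Plating density was 500 cells per well.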
Experiment [13] in a line: Quantitative High-Throughput drug screen in 47 multiple myeloma cell lines against the NCATS MIPE library collection: ARD_JJKsccE7 cell viability assay (AID 1918929). In short, it runs like this: as §1
A short description of experiment [14]: Quantitative High-Throughput drug screen in 47 multiple myeloma cell lines against the NCATS MIPE library collection: KMM1_JCRB cell viability assay (AID 1918960). Also: nearly all actives have a fitted effect of over 30% in size. The essentials:
as §4

A short description of experiment [15]: Quantitative High-Throughput drug screen in 47 multiple myeloma cell lines against the NCATS MIPE library collection: JIM1_ECACC cell viability assay (AID 1918964). The essentials:
as §1

A short description of experiment [16]: Quantitative High-Throughput drug screen in 47 multiple myeloma cell lines against the NCATS MIPE library collection: JJN3_DSMZ cell viability assay (AID 1918966; also: nearly all actives have a fitted effect of over 50% in size). In short, it runs like this: as §1
A short description of experiment [17]: Quantitative High-Throughput drug screen in 47 multiple myeloma cell lines against the NCATS MIPE library collection: KHM11_PLB cell viability assay (AID 1918962). Also: nearly all actives have a fitted effect of over 35% in size. The essentials:
as §2
Potency is read from the fitted curve at half-maximal effect.

For `COc1c(C)c2c(c(O)c1CC=C(C)CCC(=O)OCCN1CCOCC1)C(=O)OC2`, the Potency entry in experiment [1] and in [3] was “inactive” in each case. Besides, the Potency is 0.372 µM (active) in experiment [2]; 1.87 µM (active) in experiment [4]; 3.32 µM (active) in experiment [5]; 4.18 µM (active) in [6]; 2.09 µM (active) in experiment [7]; 4.18 µM (active) in [8].

Consider `Cc1cc(CS(=O)(=O)c2ccccc2)cc(OCc2ccc(CN3CCC[C@H]3CO)cc2)c1`, for which the Potency in experiment [1] was 14.8 µM (active); in [2], 14.8 µM (active); in experiment [3] it was 14.8 µM (active); in experiment [9] it was 3.72 µM (active); in experiment [10], 20.9 µM (active); in [4] it was 18.7 µM (active). Moreover, the Potency in experiment [5] was 16.6 µM (active); in [6] it was 16.6 µM (active); in experiment [7], 4.18 µM (active); in experiment [8], 16.6 µM (active).

On to `Clc1ccc(COC(Cn2ccnc2)c2ccc(Cl)cc2Cl)c(Cl)c1` (stereo not given), for which the Potency in experiment [11] was 20.9 µM (active); in [2] it was 23.5 µM (active); in experiment [12], 18.7 µM (active); in experiment [13], 23.5 µM (active); in [3], 20.9 µM (active); in experiment [14], 18.7 µM (active). The Potency was 20.9 µM (active) in experiment [10]; 26.4 µM (active) in [15]; 20.9 µM (active) in experiment [4]; 18.7 µM (active) in experiment [5]; 20.9 µM (active) in experiment [8].

`O=c1[nH]c(=O)n([C@H]2C[C@@H](O)[C@@H](CO)O2)cc1C(F)(F)F`: the Potency is 5.26 µM (active) in experiment [1]; 1.32 µM (active) in experiment [13]; 1.87 µM (active) in [4]; 5.26 µM (active) in experiment [5]; 10.5 µM (active) in experiment [6]; 7.43 µM (active) in experiment [7]. Moreover, in experiment [8], the Potency is 8.33 µM (active). Also, the Potency entry in experiment [3], in experiment [10] and in experiment [16] was “inactive” each time.

In the case of `CCc1cc(-c2n[nH]c(C)c2-c2ccc3c(c2)OCCO3)c(O)cc1O`, the Potency in experiment [1] is 7.43 µM (active); in [12], 2.96 µM (active); in experiment [13], 1.18 µM (active); in experiment [3], 14.8 µM (active); in [14] it was 3.72 µM (active); in experiment [17] it was 4.69 µM (active). Further, the Potency was 8.33 µM (active) in experiment [10]; 5.9 µM (active) in experiment [15]; 4.69 µM (active) in [4]; 4.18 µM (active) in experiment [16]; 8.33 µM (active) in experiment [5]; 7.43 µM (active) in experiment [6]. In addition, the Potency in experiment [7] is 5.9 µM (active); in [8], 5.26 µM (active).

For `Nc1ncnc2c1ncn2[C@@H]1O[C@H](CO)[C@@H](O)[C@@H]1O`, the Potency entry in experiment [11], in experiment [10] and in experiment [5] was “inactive” throughout. Further, the Potency was 1.87 µM (active) in [2]; 23.5 µM (active) in experiment [12]; 2.64 µM (active) in experiment [13]; 5.26 µM (active) in [3]; 1.32 µM (active) in experiment [14]; 7.43 µM (active) in experiment [15]. For the same compound, the figures for the Potency in [4] and in experiment [6] were 3.32 µM (active) and 5.26 µM (active), respectively.

As for `CNC(=O)[C@H](Cc1ccccc1)NC(=O)[C@H](CC(C)C)[C@H](CSc1cccs1)C(=O)NO`, the Potency is 18.7 µM (active) in experiment [1], 18.7 µM (active) in experiment [16], 20.9 µM (active) in [5] and 16.6 µM (active) in experiment [6]. The Potency entry in experiment [17] and in experiment [7] was “inactive” in each case.

Take `CC(C)C[C@@H](N)[C@H](O)C(=O)N[C@H](C(=O)N[C@H](C(=O)N[C@@H](CC(=O)O)C(=O)O)C(C)C)C(C)C`: the Potency entry in experiment [11], in experiment [2], in experiment [12], in experiment [3], in [14] and in experiment [9] was “inactive” in each case. In addition, the Potency result in experiment [15], in experiment [7] and in experiment [8] was “inactive” each time.

For the compound `CC(C)n1c(C=C[C@H](O)C[C@H](O)CC(=O)O)c(-c2ccc(F)cc2)c2ccccc21`, the Potency in experiment [1] is 18.7 µM (active); in experiment [2], 16.6 µM (active); in experiment [13], 9.35 µM (active); in experiment [17], 14.8 µM (active); in experiment [10], 16.6 µM (active); in experiment [15], 7.43 µM (active). For the same compound, the Potency in experiment [4] was 10.5 µM (active); in experiment [5], 16.6 µM (active); in [6] it was 14.8 µM (active); in experiment [7] it was 3.72 µM (active). For the same compound, the Potency result in experiment [16] was “inactive”.

With `C[C@@H]1[C@H](O)[C@@H](C)C=CC=CC=CC=CC=CC=CC=C[C@H](O[C@@H]2O[C@H](C)[C@H](O)[C@H](N)[C@@H]2O)C[C@@H]2O[C@](O)(C[C@@H](O)C[C@@H](O)[C@H](O)CC[C@@H](O)C[C@@H](O)CC(=O)O[C@H]1C)C[C@H](O)[C@@H]2C(=O)O`, the Potency result in [1] and in [3] was “inactive” throughout. Further, the Potency was 7.43 µM (active) in experiment [12]; 3.32 µM (active) in experiment [10]; 3.32 µM (active) in experiment [5]; 3.32 µM (active) in experiment [6]; 2.09 µM (active) in [8].

For the compound `C=CC[N+]1([C@H]2C[C@H]3[C@@H]4CC[C@H]5C[C@H](O)[C@@H](N6CCOCC6)C[C@]5(C)[C@@H]4CC[C@]3(C)[C@H]2OC(C)=O)CCCC1`, the Potency result in [1], in experiment [3], in experiment [14], in experiment [17], in experiment [10] and in experiment [4] was “inactive” each time. Also, the Potency result in experiment [5], in experiment [7] and in experiment [8] was “inactive” in each case. Besides, the Potency in [16] is 0.0053 µM (active).

Turning to `CCOC(=O)[C@H]1O[C@H]1C(=O)N[C@@H](CC(C)C)C(=O)NCCC(C)C`, the Potency entry in [1], in [2], in experiment [13], in [17], in experiment [4] and in experiment [5] was “inactive” throughout. Further, in [8], the Potency was 10.5 µM (active).

Consider `CCOC(=O)[C@@H](N)CCC(=O)N[C@@H](CSCc1ccccc1)C(=O)N[C@@H](C(=O)OCC)c1ccccc1`, for which the Potency was 26.4 µM (active) in experiment [1]; 14.8 µM (active) in experiment [3]; 18.7 µM (active) in experiment [4]; 26.4 µM (active) in experiment [16]; 23.5 µM (active) in [6]; 23.5 µM (active) in experiment [7]. The Potency result in experiment [12] is “inactive”.

With `CO[C@@H]1C(N(C)C(=O)c2ccccc2)C[C@H]2O[C@]1(C)n1c3ccccc3c3c4c(c5c6ccccc6n2c5c31)C(=O)NC4=O` (stereo not given in full), the Potency in experiment [1] was 1.87 µM (active); in [13] it was 1.87 µM (active); in [10], 6.62 µM (active); in [4] it was 1.48 µM (active). Further, the Potency entry in experiment [3] and in experiment [8] was “inactive” each time.

`O=c1cc(-c2ccc(O)c(O)c2)oc2cc(O)cc(O)c12`: the Potency entry in [11], in experiment [12], in experiment [13], in [3], in experiment [14] and in experiment [8] was “inactive” throughout. Further, the Potency in [4] was 26.4 µM (active); in experiment [7], 6.62 µM (active).
